Results as given in article PMC12820563, “FoxP3 forms a head-to-head dimer in vivo and stabilizes its multimerization on adjacent microsatellites”.
In all, about 16,000 sequences were measured (“rpm ratio (pull-down/input)”: median about 0.5, highest 2% from about 5.5 on). Only a selection was taken, and the highest values are over-represented in it overall.

biological target: T1, MBP-FoxP3dN (Mus musculus, UniProt Q99JB6 188-423); test: PD-seq (MBP pull-down with sequencing); 20 mM Tris-HCl pH 7.5, 100 mM NaCl, 1.5 mM MgCl2, 0.4 uM protein, 0.1 uM dsDNA library, 30 min, room temperature, amylose pull-down; high values mean tight binding; conditions: protein: recombinant; tags: His6-MBP; chain copies: 2; dsDNA, one strand shown
T1 sequence: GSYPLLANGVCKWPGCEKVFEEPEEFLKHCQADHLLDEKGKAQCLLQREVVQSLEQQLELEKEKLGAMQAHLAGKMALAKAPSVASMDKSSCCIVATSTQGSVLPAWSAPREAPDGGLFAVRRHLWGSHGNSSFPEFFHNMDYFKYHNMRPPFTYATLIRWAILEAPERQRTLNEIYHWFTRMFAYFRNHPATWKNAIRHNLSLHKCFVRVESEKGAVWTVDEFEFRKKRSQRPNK
Method in brief: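 Mouse FoxP3 or FoxP1 fragment lacking the N-terminus, His6-MBP-tagged and expressed in E. coli, was incubated at 0.4 µM with 0.1 µM Klenow-filled degenerate double-stranded DNA library for 30 min at room temperature in Tris pH 7.5 buffer with NaCl and MgCl2. Complexes captured on amylose resin were washed three times and their DNA sequenced on Illumina. Binding is reads-per-million enrichment of pull-down over input, replicates pooled.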

| Sequence | binding signal |
| --- | --- |
| GATGATTGTTCTCCCAGCTGATGAATTTCTCGTCTCGAGTAAACAAATTTTCCTAATCTTTCTGTTCAAGCGCCATCTAC | 0.277 RPM ratio (pull-down/input) |
| GATGATTGTTCTCCCAGCTGATGAATTGTAATCTTCGAGTAAACAAATTTTCCTAATCTTTCTGTTCAAGCGCCATCTAC | 0.84 RPM ratio (pull-down/input) |
| GATGATTGTTCTCCCAGCTGATGAATTTGTATTGTCGAGTAAACAAATTTTCCTAATCTTTCTGTTCAAGCGCCATCTAC | 6.39 RPM ratio (pull-down/input) |
| GATGATTGTTCTCCCAGCTGATGAATTGGGGACGTCGAGTAAACAAATTTTCCTAATCTTTCTGTTCAAGCGCCATCTAC | 0.307 RPM ratio (pull-down/input) |
| GATGATTGTTCTCCCAGCTGATGAATTGCGTTTTTCGAGTAAACAAATTTTCCTAATCTTTCTGTTCAAGCGCCATCTAC | 2.11 RPM ratio (pull-down/input) |
| GATGATTGTTCTCCCAGCTGATGAATTAGTTGTTTCGAGTAAACAAATTTTCCTAATCTTTCTGTTCAAGCGCCATCTAC | 6.61 RPM ratio (pull-down/input) |
| GATGATTGTTCTCCCAGCTGATGAATTTATTGAATCGAGTAAACAAATTTTCCTAATCTTTCTGTTCAAGCGCCATCTAC | 0.822 RPM ratio (pull-down/input) |
| GATGATTGTTCTCCCAGCTGATGAATTGCATTTCTCGAGTAAACAAATTTTCCTAATCTTTCTGTTCAAGCGCCATCTAC | 2.75 RPM ratio (pull-down/input) |
| GATGATTGTTCTCCCAGCTGATGAATTGTATTGTTCGAGTAAACAAATTTTCCTAATCTTTCTGTTCAAGCGCCATCTAC | 6.04 RPM ratio (pull-down/input) |
| GATGATTGTTCTCCCAGCTGATGAATTAGTTTGTTCGAGTAAACAAATTTTCCTAATCTTTCTGTTCAAGCGCCATCTAC | 6.22 RPM ratio (pull-down/input) |
| GATGATTGTTCTCCCAGCTGATGAATTTGTTAGCTCGAGTAAACAAATTTTCCTAATCTTTCTGTTCAAGCGCCATCTAC | 6.55 RPM ratio (pull-down/input) |
| GATGATTGTTCTCCCAGCTGATGAATTTCTTTGGTCGAGTAAACAAATTTTCCTAATCTTTCTGTTCAAGCGCCATCTAC | 1.03 RPM ratio (pull-down/input) |
| GATGATTGTTCTCCCAGCTGATGAATTTGCCGATTCGAGTAAACAAATTTTCCTAATCTTTCTGTTCAAGCGCCATCTAC | 0.474 RPM ratio (pull-down/input) |
| GATGATTGTTCTCCCAGCTGATGAATTCTGCATCTCGAGTAAACAAATTTTCCTAATCTTTCTGTTCAAGCGCCATCTAC | 6.75 RPM ratio (pull-down/input) |
| GATGATTGTTCTCCCAGCTGATGAATTGTGAGGCTCGAGTAAACAAATTTTCCTAATCTTTCTGTTCAAGCGCCATCTAC | 0.816 RPM ratio (pull-down/input) |
| GATGATTGTTCTCCCAGCTGATGAATTCTGATGCTCGAGTAAACAAATTTTCCTAATCTTTCTGTTCAAGCGCCATCTAC | 1.09 RPM ratio (pull-down/input) |
| GATGATTGTTCTCCCAGCTGATGAATTTCATAGTTCGAGTAAACAAATTTTCCTAATCTTTCTGTTCAAGCGCCATCTAC | 0.583 RPM ratio (pull-down/input) |
| GATGATTGTTCTCCCAGCTGATGAATTTTGCGGATCGAGTAAACAAATTTTCCTAATCTTTCTGTTCAAGCGCCATCTAC | 0.597 RPM ratio (pull-down/input) |
| GATGATTGTTCTCCCAGCTGATGAATTGGTTGCATCGAGTAAACAAATTTTCCTAATCTTTCTGTTCAAGCGCCATCTAC | 2.53 RPM ratio (pull-down/input) |
| GATGATTGTTCTCCCAGCTGATGAATTTTTGGAGTCGAGTAAACAAATTTTCCTAATCTTTCTGTTCAAGCGCCATCTAC | 0.23 RPM ratio (pull-down/input) |
| GATGATTGTTCTCCCAGCTGATGAATTGGTGAATTCGAGTAAACAAATTTTCCTAATCTTTCTGTTCAAGCGCCATCTAC | 0.867 RPM ratio (pull-down/input) |

| Sequence | binding signal |
| --- | --- |
| GATGATTGTTCTCCCAGCTGATGAATTTCCCTTCTCGAGTAAACAAATTTTCCTAATCTTTCTGTTCAAGCGCCATCTAC | 0.295 RPM ratio (pull-down/input) |
| GATGATTGTTCTCCCAGCTGATGAATTATATGCGTCGAGTAAACAAATTTTCCTAATCTTTCTGTTCAAGCGCCATCTAC | 1.07 RPM ratio (pull-down/input) |
| GATGATTGTTCTCCCAGCTGATGAATTTTCTGTTTCGAGTAAACAAATTTTCCTAATCTTTCTGTTCAAGCGCCATCTAC | 0.343 RPM ratio (pull-down/input) |
| GATGATTGTTCTCCCAGCTGATGAATTATTACATTCGAGTAAACAAATTTTCCTAATCTTTCTGTTCAAGCGCCATCTAC | 0.591 RPM ratio (pull-down/input) |
| GATGATTGTTCTCCCAGCTGATGAATTGAAGTCTTCGAGTAAACAAATTTTCCTAATCTTTCTGTTCAAGCGCCATCTAC | 0.312 RPM ratio (pull-down/input) |
| GATGATTGTTCTCCCAGCTGATGAATTGTATCTTTCGAGTAAACAAATTTTCCTAATCTTTCTGTTCAAGCGCCATCTAC | 1.68 RPM ratio (pull-down/input) |
| GATGATTGTTCTCCCAGCTGATGAATTCATGCATTCGAGTAAACAAATTTTCCTAATCTTTCTGTTCAAGCGCCATCTAC | 5.77 RPM ratio (pull-down/input) |
| GATGATTGTTCTCCCAGCTGATGAATTTATTGTATCGAGTAAACAAATTTTCCTAATCTTTCTGTTCAAGCGCCATCTAC | 5.25 RPM ratio (pull-down/input) |
| GATGATTGTTCTCCCAGCTGATGAATTTAGCTACTCGAGTAAACAAATTTTCCTAATCTTTCTGTTCAAGCGCCATCTAC | 1.83 RPM ratio (pull-down/input) |
| GATGATTGTTCTCCCAGCTGATGAATTGTGCCTTTCGAGTAAACAAATTTTCCTAATCTTTCTGTTCAAGCGCCATCTAC | 6.1 RPM ratio (pull-down/input) |
| GATGATTGTTCTCCCAGCTGATGAATTGATTATGTCGAGTAAACAAATTTTCCTAATCTTTCTGTTCAAGCGCCATCTAC | 1.86 RPM ratio (pull-down/input) |
| GATGATTGTTCTCCCAGCTGATGAATTACCAGGGTCGAGTAAACAAATTTTCCTAATCTTTCTGTTCAAGCGCCATCTAC | 0.252 RPM ratio (pull-down/input) |
| GATGATTGTTCTCCCAGCTGATGAATTAAGGGAGTCGAGTAAACAAATTTTCCTAATCTTTCTGTTCAAGCGCCATCTAC | 0.249 RPM ratio (pull-down/input) |
| GATGATTGTTCTCCCAGCTGATGAATTATAGAACTCGAGTAAACAAATTTTCCTAATCTTTCTGTTCAAGCGCCATCTAC | 0.249 RPM ratio (pull-down/input) |
| GATGATTGTTCTCCCAGCTGATGAATTTGCCGCATCGAGTAAACAAATTTTCCTAATCTTTCTGTTCAAGCGCCATCTAC | 1.35 RPM ratio (pull-down/input) |
| GATGATTGTTCTCCCAGCTGATGAATTGAGTGCCTCGAGTAAACAAATTTTCCTAATCTTTCTGTTCAAGCGCCATCTAC | 0.963 RPM ratio (pull-down/input) |
| GATGATTGTTCTCCCAGCTGATGAATTTATACGTTCGAGTAAACAAATTTTCCTAATCTTTCTGTTCAAGCGCCATCTAC | 0.886 RPM ratio (pull-down/input) |
| GATGATTGTTCTCCCAGCTGATGAATTACCCTGATCGAGTAAACAAATTTTCCTAATCTTTCTGTTCAAGCGCCATCTAC | 0.253 RPM ratio (pull-down/input) |
| GATGATTGTTCTCCCAGCTGATGAATTCACGCTTTCGAGTAAACAAATTTTCCTAATCTTTCTGTTCAAGCGCCATCTAC | 1.11 RPM ratio (pull-down/input) |
| GATGATTGTTCTCCCAGCTGATGAATTTCTTATGTCGAGTAAACAAATTTTCCTAATCTTTCTGTTCAAGCGCCATCTAC | 0.657 RPM ratio (pull-down/input) |
